HCV inh: blocks hepatitis C virus | Potency, µM (top dose mostly 41.8 µM), hits mostly inhibitors | Huh7.5.1 HCVcc-Cre infection, luciferase reporter, 44 h | AID 651820 | 340,000 tested, 3.4% active; active = well fitted inhibition curve with a large enough effect; inconclusive = small, poorly fitted or top-dose-only effect, or another doubt; inactive = no such curve, though single readings can be large or run the other way
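Infectious HCV cell culture screen: compound-treated cells (1,000/well, pre-plated 4 h) are infected with HCVcc-Cre at roughly 0.5 moi and grown 44 h. Infection is quantified by luciferase signal after 15 min substrate incubation at room temperature.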
VACV mCherry inh: inhibitors of vaccinia virus infection (mCherry reporter signal) | 310,000 tested, 0.63% active | Potency, µM (series often up to 36.5 µM), actives largely listed as inhibitors | Vaccinia virus mCherry reporter infection, fluorescence; calls by dose curve; tested in A549 cells; also: nearly all actives have a fitted effect of over 35% in size
Vaccinia Venus: inhibitors of vaccinia virus (Venus reporter) | Vaccinia virus Venus reporter expression, fluorescence | Potency, µM (highest dose often 36.5 µM), actives largely listed as inhibitors | 330,000 tested, 0.46% active | AID 720580; calls by dose curve; tested in A549 cells; also: nearly all actives have a fitted effect of over 30% in size
HCMV inh: human cytomegalovirus inhibition; HFF cells, HCMV-luciferase reporter, 72 h; hits give low values; activity change, negative = inhibition, % at 57.5 µM; AID 1259415; 410,000 tested, 4.5% active; in the data active = activity change below about -60%; inconclusive = no clear call, values can overlap the other calls; inactive = above about -39%
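Two-dose cell screen: HFF monolayers treated with compounds and infected with luciferase-expressing HCMV at 1 PFU/cell, 72 h at 37C, then lysed for luciferase measurement.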
FMDV antiviral: antivirals against foot and mouth disease virus. AID 1159524. 410,000 tested, 1.2% active. Potency, µM (top dose mostly 57.9 µM), usual class: inhibitors. FMDV antiviral cell-based qHTS; calls by dose curve; tested in HEK293T cells; also: read-out not given here; nearly all actives have a fitted effect of over 45% in size
A number is an active result; i = inactive; ? = inconclusive; nt = no result shown; ! = not confirmed by another sample; [ ] = another dose, or the depositor's remark. Only some compounds are listed: those with a hit (about 7.3% of all), similar ones and a draw of the others.

SMILES	HCV inh	VACV mCherry inh	Vaccinia Venus	HCMV inh	FMDV antiviral
CCc1cccc(NC(=O)CSc2ncc3c(n2)-c2cc(Cl)ccc2N(C)S3(=O)=O)c1	nt	i	i	i	i
Cc1cc(C)n(-c2ccc(C(=O)Nc3ccc(C)c(S(=O)(=O)N(C)C)c3)cc2)n1	10µM	?	?	-81	16µM
COc1ccc(N/C=C(\C#N)c2nc3ccccc3n2C)c(OC)c1	5.01µM	nt	nt	i	i
N#C/C(=C\c1ccc([N+](=O)[O-])o1)C(=O)Nc1ccc(F)cc1	i	i	i	-77.9	?
Cc1coc2cc3oc(=O)c(CC(=O)NCc4ccccc4)c(C)c3cc12	nt	i	i	i	i
Cc1cc(C)c(CSc2ncc(-c3ccc([N+](=O)[O-])cc3)[nH]2)c(C)c1	11.2µM	i	i	i	i
Cc1cc(=O)[nH]c(N/N=C/c2ccc(OC(=O)c3cccnc3)cc2)n1	i	i	i	-64.9	i
COc1ccccc1C(=O)Nc1nnc(S(=O)(=O)N2CCCCCC2)s1	i	i	i	i	i
Cc1cnc(C)c(-c2cc(F)cc3c2OC(CNC(=O)C2CCOC2)C3)n1 (configuration not stated)	nt	i	i	nt	i
CC(C)CNCC(=O)N1c2ccccc2Sc2ccccc21	i	i	i	-71	i
Cc1ncc2c(c1CNS(=O)(=O)N(C)C)CCN(C(=O)c1ccc(-c3ccc(F)cc3)cc1)C2	nt	i	i	nt	i
CCc1ccc(NC(=O)c2sc3nc(C)nc(N4CCN(c5ccccn5)CC4)c3c2C)cc1	i	i	i	?	2.24µM
COc1ccc(CCNC(=O)CSc2nc(-c3ccc(F)cc3)cc(C(F)(F)F)n2)cc1OC	nt	i	i	i	i
CCCCOCCCNC(=O)C[C@@H]1C[C@@]2(C(=O)OC)CC(C)(C)CC=C2N(Cc2ccc3c(c2)OCO3)C1=O	nt	i	?	i	i
Cn1c(N)c(C(=O)CSc2nn(-c3ccc(F)cc3)c(=S)s2)c(=O)n(C)c1=O	7.08µM	nt	nt	?	15.8µM
O=S(=O)(NC1CCN(S(=O)(=O)c2c(F)cccc2F)C1)c1ccc2c(c1)OCCO2 (configuration not stated)	nt	nt	nt	-77.7	i
O=C1[C@@H](Oc2ccccc2)[C@@H](c2ccccc2)N1c1ccccc1	i	i	i	i	i
COc1cc2c(cc1OC)C(=Cc1ccc(N(C)C)cc1)C=C2	10µM	?	i	i	i
O=C(NCc1ccco1)C1CCN(C(=O)Cc2ccccc2)CC1	i	nt	i	i	i
CN(C)c1ccc(N=Cc2cccc3ccccc23)cc1	nt	i	i	nt	nt
c1cc2c3c(cccc3c1)C(N1CCOCC1)=N2	i	i	i	i	i
COc1ccc(Cl)cc1C(=O)NCCc1ccc(S(=O)(=O)NC(=O)NC2CCCCC2)cc1	i[8.37 µM]	i	i	-63	i
Cc1ccc(-c2cn(CCN)c(=O)cn2)cc1	nt	nt	nt	i	nt
Cc1ccccc1NC(=O)Cn1nnc(C(=O)NCc2ccco2)c1N	i	?	4µM	i	i
CCc1cc(C(=O)NC2CCCc3c2cnn3-c2cccc(C)c2C)n(C)n1 (configuration not stated)	?	i	i	-85.9	28.2µM
SMILES	HCV inh	VACV mCherry inh	Vaccinia Venus	HCMV inh	FMDV antiviral
CCC(C)Sc1cc(-c2nc3cc(C)ccn3c2NC2CCCCC2)ccc1OC (configuration not stated)	?	i	?	-83.9!	?
OCC1(Cc2ccc(Cl)cc2)CCN(CCCc2ccccc2)CC1	13µM	i	i	i	i
O=C(Nc1ccc(Oc2cccnc2)cc1)C1CCN(Cc2cccc(Cl)c2)CC1	?	nt	nt	-79	i
CCc1ccc(-c2nc(CSCC(=O)NC3CC3)c(C)o2)cc1	?	i	i	-74	i
Cc1cc(C)n(-c2ccc(C(=O)Nc3ccc(S(=O)(=O)NCc4ccco4)cc3)cc2)n1	3.5µM	?	?	-96	?
O=S(=O)(CC(CN1CCCCC1)N1CCCCC1)c1ccccc1 (configuration not stated)	?	nt	nt	-98.6	35.5µM
Cc1[nH]c2ccccc2c1C(=O)COC(=O)c1c(-c2ccccc2Cl)noc1C	?	?	?	-74	i
Cc1cc(C)cc(NC(=O)c2oc3ccc4c(c3c2C)C(=O)CC(C)(C)O4)c1	nt	i	i	-105	i
COc1ccc(Nc2nc(N3CCOCC3)nc(N3CCOCC3)n2)cc1	?	nt	nt	i	i
CCN(Cc1ccccc1)S(=O)(=O)c1ccc(C(=O)N(CCCN(C)C)c2nc3cc4c(cc3s2)OCO4)cc1	?	i	?	-64.9	i
CC1=C(C(=O)Nc2ccccc2)C2(CCCCC2)C(C#N)=C(SCC(N)=O)N1	i	i	i	i	i
O=C(O)CNc1ccc(S(=O)(=O)C(F)(F)F)cc1[N+](=O)[O-]	i	i	i	i	i
C=C1C(=O)O[C@@H]2[C@H]1[C@@H](OC(=O)/C(C)=C/C)C/C(C)=C\C(=O)/C=C(\C)[C@@H]2O	11µM	?	11µM	-98	28µM
CCOc1ccc(N2CC(c3nc4ccccc4n3CCOc3ccccc3)CC2=O)cc1 (configuration not stated)	nt	i	i	i	i
COc1cc(F)ccc1CN1CCC(C(=O)Nc2ccc(Oc3ccccc3)nc2)CC1	10µM	i	i	i	?
COc1ccccc1-c1cnn(C(C)(C)C(=O)NCc2ccccc2Br)c1	nt	nt	nt	i	nt
COC(=O)c1ccc(CCc2cc(O)c(Br)cc2O)cc1	?	i	i	i	i
CC(=O)Nc1ccc(NC(=O)C2CCN(S(=O)(=O)c3ccc4c(c3)CCCC(=O)N4)CC2)cc1	nt	i	i	i	i
COc1cc(-c2nnc(SCc3c(F)cccc3Cl)o2)cc(OC)c1OC	35µM	nt	i	nt	i
COC(=O)c1ccc2nc(-c3cccc(Br)c3)c(Cc3cccc(Cl)c3)n2c1	nt	nt	nt	i	nt
COc1ccc(N2CCN(Cc3nc(N)nc(Nc4ccc(C)c(Cl)c4)n3)CC2)cc1	10µM	nt	nt	i	?
Cc1cc(Br)cc2c(C(=O)NCC3CCCO3)cc(-c3cccs3)nc12 (configuration not stated)	i	i	i	i	i
O=C(Cn1ncc(Cl)c(Cl)c1=O)N1CCN(S(=O)(=O)c2ccc3ccccc3c2)CC1	5.62µM	?	?	-85.6	28.2µM
CN(CC1COc2ccccc2O1)C(=O)c1ccc(Cl)c(S(=O)(=O)N2CCCCCC2)c1 (configuration not stated)	?	nt	nt	?	i
CC(=O)Oc1ccccc1N(C(C)=O)S(=O)(=O)c1ccc2ccccc2c1	i	i	i	i	i
SMILES	HCV inh	VACV mCherry inh	Vaccinia Venus	HCMV inh	FMDV antiviral
CCOc1ccc(-c2nonc2NC(=O)c2oc3ccc(Br)cc3c2C)cc1	nt	i	i	-95.6	i
CN(C)CCNC(=O)c1cccc(-c2cnc3c(NC=O)cc(-c4ccc(F)cc4)cn23)c1	nt	i	i	?	i
Cc1ccc(OCC(=O)Nc2ccc(C(=O)Nc3ccccc3C(=O)O)cc2)cc1C	nt	i	i	i	i
COc1ccc(C2=Nc3ccc(OC(F)(F)F)cc3NC(c3cccnc3)=N2)cc1	nt	i	i	i	i
Cc1cc(N/N=C/c2ccc([N+](=O)[O-])o2)nc2ccccc12	10µM	?	i	-79	i
O=C(COc1ccccc1F)Nc1ccccc1OCc1cc(=O)n2ccccc2n1	nt	i	i	i	i
Cc1oc(-c2cccc(Cl)c2)nc1CN1CCC(C(=O)NCCCN2CCN(c3cccc(Cl)c3)CC2)CC1	nt	?	?	i	?
CN(C)c1nc(N/N=C\c2ccc(Cl)c([N+](=O)[O-])c2)nc(Nc2ccc(F)cc2)n1	22µM	i	i	i	?
CC(=O)c1cccc(-c2ccc3c(c2)C(C)(Cc2ccccc2C#N)C(=O)N3)c1 (configuration not stated)	nt	i	i	-66	i
